Key:
Experiment in all cases: PBM binding z-score (relative to random genomic background probes); higher = stronger binding; sequences stand for … in GC…GCGATTGACAGCGTAGAATGAAGG
[1] = tested on: RARb homodimer (NR concentration 270 nM)
In short: (§1)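 Random background probes are the reference for binding z-scores. These scores derive from regression-normalized fluorescence on custom Agilent 4×180K protein-binding microarrays incubated 1 h with ligand-free nuclear receptor dimers. Binding was detected with antibodies against each partner (one per run).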

[2] = tested on: RARg:RXRa (NR concentration 270 nM, RXRa partner concentration 90 nM)
In short: as §1

[3] = tested on: RARg homodimer (NR concentration 270 nM)
In short: as §1

[4] = tested on: RXRa DBDmut IVT, anti-RXR (DBD mutation: RXRa K156A/R161A, NR concentration 90 nM)
In short: as §1

[5] = tested on: RXRa homodimer (NR concentration 180 nM)
In short: as §1

[6] = tested on: THRa:RXRa (NR concentration 90 nM, RXRa partner concentration 90 nM)
In short: as §1

[7] = tested on: THRa homodimer (NR concentration 90 nM)
In short: as §1

[8] = tested on: VDR homodimer (NR concentration 270 nM)
In short: as §1

Sequence | PBM binding z-score [1] | PBM binding z-score [2] | PBM binding z-score [3] | PBM binding z-score [4] | PBM binding z-score [5] | PBM binding z-score [6] | PBM binding z-score [7] | PBM binding z-score [8]
TCTAGCTGGTCACGGAGGTCACACACGACGGGTA | 4.17 | 4.88 | 5.01 | 0.665 | 5.01 | 3.67 | 2.27 | 2.72
CCGAGTAGGTTACGAGGGGGCTTTCAGTGCGAAT | 0.961 | 1.85 | 1.36 | 0.879 | 1.08 | 2.33 | 0.299 | 0.538
CGAACTAGGGCAAAGGACAGTGAAAGGCGACGTA | 1.44 | 1.1 | 1.87 | 0.227 | -0.0436 | 0.0548 | -0.953 | -0.515
CTGAGTAGGTTACGAGGGGGCATTCAGTGCGAAT | 2.18 | 3.13 | 2.47 | 1.46 | 1.72 | 3.67 | 0.778 | 3.31
CGAACTAGGTCAATGGACAGTGAAAGGCGACGTA | 2.45 | 3.17 | 4.17 | 1.14 | 2.14 | 1.93 | -0.00999 | 0.0508
CCGAGTATGTTACGAGGGGGCATTCAGTGCGAAT | 1.63 | 1.76 | 1.26 | 2.1 | 1.31 | 2.31 | 0.458 | 3.74
CGTCCAAGGTCAATGCTAGCTCAGTGAAAGCATT | 3.86 | 5.61 | 6.7 | 3.48 | 5.19 | 3.64 | 2.02 | 1.83
TATACTGGGTCAAAGGCCAGAGTACGAATGTCGA | 2.9 | 3.96 | 3.88 | 0.958 | 3.99 | 2.24 | 0.212 | 1.37
CCCAGTAGGTTACGAGGGGGCATTCAGTGCGAAT | 2.13 | 3.35 | 2.76 | 0.746 | 2.04 | 3.89 | 0.525 | 3.62
CCGAGTAGGTTACGAGGGGCCATTCAGTGCGAAT | 1.53 | 1.3 | 1.23 | 0.177 | 0.889 | 3.34 | -0.418 | 0.802
CCTAGTGGGTCAGGAGGTCACACACCGGATATGA | 4.61 | 6.26 | 5.86 | -0.339 | 6.15 | 3.73 | 2.04 | 2.09
ATATGTAGGTTAGGGTCGTTCAGAAAGTAGGGAA | 2.05 | 1.69 | 1.16 | 1.52 | 2.44 | 2.85 | 1.95 | 2.55
CTATGTAGGTTAAGGGGGTCATGCAGTTTGAAAG | 4.24 | 5.46 | 4.16 | 2.12 | 6.12 | 4.11 | 2.49 | 5
TCTAGTTGGTCACGGAGGTCACACGCGACGGGTA | 4.41 | 4.66 | 4.95 | 1.4 | 4.97 | 3.67 | 2.4 | 3.43
CCTACTGGGCCAAAGGTCCTTGATTCCAATGCTC | 0.379 | 0.102 | -0.124 | -0.459 | 0.121 | -0.00931 | -0.139 | -0.217
ACTTACGGGTCAACGGGGTTATAGCACGCGTATA | 3.81 | 5.9 | 5.07 | 2.6 | 6.78 | 4.23 | 1.08 | 3.81
ACTCGGAGGACAAAGGTAAGAGCTACGCCAGTGA | 0.319 | 1.08 | 1.1 | 0.376 | 0.494 | 0.863 | -0.169 | -0.2
ATATTTAGGTTAGGGTCATTCAGAAAGTAGGGAA | 3.47 | 4.06 | 3.55 | 2.76 | 4.71 | 4.2 | 3.85 | 4.22
CGTTCAAGGTCATAGGAGGTCAGTGAAGACAGAT | 5.77 | 7.11 | 7.22 | 4.47 | 6.46 | 5.23 | 3.63 | 5.25

Sequence | PBM binding z-score [1] | PBM binding z-score [2] | PBM binding z-score [3] | PBM binding z-score [4] | PBM binding z-score [5] | PBM binding z-score [6] | PBM binding z-score [7] | PBM binding z-score [8]
AGAATGAGGTTAACAAAGATCAGGGAAACGCTTG | 0.892 | 2.1 | 1.73 | 1.27 | 2.69 | 2.57 | 0.682 | 0.0806
CCGAGTAGGTAACGAGGGGGCATTCAGTGCGAAT | 1.62 | 1.9 | 1.27 | 0.932 | 1.21 | 2.73 | 0.519 | 3.01
CAAACTAGGTCACAGAGGTCAACGTCCGTGCGTA | 5.75 | 7.28 | 8.09 | 3.2 | 7.63 | 4.9 | 3.25 | 5.58
CGAACTAGGTCAAAGGACAGTCAAAGGCGACGTA | 3.04 | 4.11 | 4.5 | 1.74 | 3.05 | 2.54 | 0.161 | 0.43
CGAACTAGGTCAAAGAACAGTGAAAGGCGACGTA | 2.03 | 3.41 | 4.27 | 1.3 | 3 | 2.06 | 0.033 | 0.121
CCTAGCAGACCAATCTGGGTCACTCAAGGCTTGA | 1.75 | 0.672 | 0.527 | 0.174 | 0.711 | 2.64 | 0.374 | 0.0917
ATATGTAGGTTAAGGGTCATGCAGGTTGGTTCGC | 3.89 | 5.07 | 3.84 | 1.76 | 6.52 | 3.5 | 1.93 | 3.81
CTATGTAGGTTAAGGGGGTCATTCGGTTTGAAAG | 3.85 | 5.36 | 3.97 | 2.56 | 5.74 | 3.79 | 1.93 | 6.78
AGAGTGAGGTTACCAAAGATCAGGGAAACGCTTG | 1.61 | 2.25 | 1.78 | 0.473 | 2.81 | 2.84 | 1.16 | 0.671
TCGAGTAGGTTACTGGGGCATTCAGGGATGAAGA | 0.974 | 0.621 | 0.564 | 0.0231 | 0.761 | 1.83 | -0.116 | -0.285
ATCAAAAGGTCGAAGGTGAGTATACCCACCCGAA | 2.75 | 4.51 | 4.34 | 1.27 | 5.55 | 2.26 | -0.268 | 0.86
CCGAGTAGGTTCCGAGGGGGCATTCAGTGCGAAT | 1.62 | 1.66 | 1.02 | 1.42 | 1.12 | 2.38 | 1.1 | 3.91
ATATGTAGGTTAGGGTCATTCAGAAAGTAGGGAA | 3.49 | 4.11 | 3.21 | 2.68 | 5.53 | 3.97 | 3.55 | 4.01
CATACAGGGTAAGCTAGGCCAGAGTAGGGACGGC | 0.192 | 0.225 | 0.59 | -0.744 | 0.077 | 1.49 | -0.191 | -0.259
CTATGTAGGTTAAGGAGGTCATTCAGTTTGAAAG | 3.79 | 3.89 | 3.37 | 1.97 | 4.07 | 3.68 | 1.59 | 4.47
CGAATTAGGTCACCAGGACAGTGAAGAGGTTGGA | 3.77 | 4.66 | 5.28 | 1.56 | 3.42 | 3.98 | 2.96 | 0.575
AGTCAAAGTTCACTAGGCAACGTAAGATTCAGCT | 3.63 | 4.84 | 5.8 | 4.16 | 3.89 | 1.4 | -0.365 | 3.61
CAAACTAGGTCACCGGGAGGTCAAAGTCCGCATG | 5.88 | 8.67 | 7.68 | 2.07 | 7.06 | 4.94 | 4.06 | 4.85
CGAATTAGGTCAAAGGACAGTGAAAGGCGACGTA | 3.18 | 4.17 | 4.47 | 1.73 | 3.37 | 3.09 | 1.4 | 0.401

Sequence | PBM binding z-score [1] | PBM binding z-score [2] | PBM binding z-score [3] | PBM binding z-score [4] | PBM binding z-score [5] | PBM binding z-score [6] | PBM binding z-score [7] | PBM binding z-score [8]
CGTCCAAGGTCATAGGAGTTCAGTGAAGACAGAT | 4.79 | 6.25 | 6.57 | 4.22 | 6.23 | 4.71 | 2.7 | 5.97
CCGAGTAGGTTACGAGGGGGCATCCAGTGCGAAT | 2.11 | 2.95 | 2.31 | 0.736 | 2.02 | 3.7 | 0.756 | 2.87
TCTTGTTGATCAAAGGTTAAGAAAGCCGAAGCCT | 1.89 | 1.64 | 1.11 | 0.76 | 2.64 | 1.58 | -0.291 | 0.435
CCGAGTAGGTTACGAGGGGGCAATCAGTGCGAAT | 2.19 | 3.42 | 2.54 | 1.02 | 2.13 | 3.65 | 0.431 | 2.8
CCGAGTAGGCTACGAGGGGGCATTCAGTGCGAAT | 0.928 | 1.09 | 0.795 | 0.409 | 0.458 | 1.79 | -0.405 | 2.19
CGTCCAAGGTCATAGGAGGTCACTGAAGACAGAT | 5.4 | 7.13 | 7.45 | 4.05 | 7.22 | 5.37 | 3.68 | 5.28
CTAACTAGGTCAAGGTCAAAGTCGGTTTGTGCCA | 5.03 | 5.89 | 6.45 | 3.03 | 5.12 | 4.19 | 3.77 | 3.88
GATAAAGGGTCAGCTAGAGGCCAGAGTATGGAAA | 4.46 | 7.34 | 6.77 | 1.54 | 5.05 | 3.06 | -0.108 | 0.772
CGAACTAGGTCACCGGGACAGTGAAGAGGTTGGA | 3.62 | 4.73 | 5.23 | 1.41 | 3.62 | 3.75 | 1.79 | 0.333
CGTCCAAGGTCATAAGAGGTCAGTGAAGACAGAT | 5.16 | 7.1 | 7.88 | 4.16 | 7.05 | 5.23 | 3.25 | 5.57
TCGAGTAGGATACGGGGGCATTCAGGGATGAAGA | 1.19 | 1.52 | 0.916 | 1.24 | 1.29 | 3.47 | 0.629 | 2.79
ATATGTAGCTTAGGGTCATTCAGAAAGTAGGGAA | 2.97 | 3.71 | 2.73 | 2.16 | 4.87 | 4.07 | 3.15 | 3.71
ACTAGAAGGCCAAGGGTCACTCAAGATTAGTCCG | 3.97 | 4.79 | 4.33 | 0.883 | 4.57 | 2.87 | 0.528 | 1.92
ATATGTAGGTTAGGGTTATTCAGAAAGTAGGGAA | 1.72 | 1.45 | 1.05 | 1.06 | 2.13 | 2.45 | 1.52 | 1.23
TCGAGTAGGTTACGGGGGCATGCAGGGATGAAGA | 2.19 | 3.5 | 2.31 | 1.35 | 2.78 | 3.28 | 0.997 | 1.92
CAAACTAGGTCACGAAAGGTCAAATTCGAATGAC | 5.85 | 7.7 | 8.41 | 2.5 | 8.21 | 5.14 | 2.56 | 3.46
CGAACTAGGACAAAGGACAGTGAAAGGCGACGTA | 0.856 | 0.618 | 1.24 | -0.1 | 0.0792 | 0.519 | -0.508 | -0.415
CTGTGTAGGTTAAGGGGGTCATTCAGTTTGAAAG | 4.19 | 5.13 | 4.04 | 2.68 | 5.91 | 3.89 | 2.98 | 5.36
TCGAGTAAGTTACGGGGGCATTCAGGGATGAAGA | 1.15 | 1.48 | 0.746 | 1.48 | 1.4 | 3.54 | 0.682 | 3.03

Source: the supplement of paper PMC6555819
